This is an account of results in PubChem BioAssay (EPA / NIEHS).

Calls of active or inactive are those of the source. How the source made its calls: active means hit-call score of the fitted dose curve at least 0.9, where 1 is the maximum; inactive means score below 0.9.

Details in all cases: mRNA level, 48 h; actives raise or lower the signal
Read-out in test [1]: JUN Transcription Factor, JUN (gene 3725)
Nature of the test: LTEA_HepaRG_JUN: Life Technologies and Expression Analysis (LTEA) Assay for JUN Transcription Factor using HepaRG (AID 2283513). In outline:
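mRNA measured by TaqMan qRT-PCR after 48 h chemical exposure of HepaRG cultures; normalization to three housekeeping genes. Duplicate eight-point half-log curves from 100 uM in 0.5% DMSO; gain or loss fitted against DMSO baseline.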

Read-out in test [2]: Lipase C (LIPC), LIPC (gene 3990)
Nature of the test: LTEA_HepaRG_LIPC: Life Technologies and Expression Analysis (LTEA) Assay for Lipase C (LIPC) using HepaRG (AID 2283514). Put shortly: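 In this multiplexed gene-expression screen, human HepaRG cultures received test chemicals for 48 h across eight concentrations with 100 uM highest, in duplicate. Values reflect LIPC mRNA induction or suppression versus DMSO vehicle, from normalized qRT-PCR.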

Read-out in test [3]: MicroRNA 122 (MIR122), gene 406906
Kind of test: LTEA_HepaRG_MIR122: Life Technologies and Expression Analysis (LTEA) Assay for MicroRNA 122 (MIR122) using HepaRG (AID 2283516). Further: the transcript read is the microRNA miR-122. In outline:
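Expression measured by microfluidic qRT-PCR with three housekeeping genes for normalisation, after 48 h treatment of HepaRG cultures. Eight concentrations (top 100 uM, half-log steps, 0.5% DMSO vehicle) in duplicate; gain or loss fitted relative to vehicle.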

Read-out in test [4]: MYC, MYC (gene 4609)
Nature of the test: LTEA_HepaRG_MYC: Life Technologies and Expression Analysis (LTEA) Assay for MYC using HepaRG (AID 2283518). In outline:
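Cells are thawed, plated and cultured 48 h, then treated for 48 h with test chemicals (eight half-log concentrations from 100 uM, 0.5% DMSO vehicle). RNA is isolated and MYC expression quantified by qRT-PCR against three housekeeping genes.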

Read-out in test [5]: matrix metalloproteinase-3 (MMP3), MMP3 (gene 4314)
Kind of test: LTEA_HepaRG_MMP3: Life Technologies and Expression Analysis (LTEA) Assay for matrix metalloproteinase-3 (MMP3) using HepaRG (AID 2283519). Put shortly:
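Human liver HepaRG cultures received chemicals (top concentration 100 uM, 0.5% DMSO) for 48 h in duplicate. MMP3 mRNA induction or loss was then assessed via TaqMan qRT-PCR with housekeeping-gene normalisation.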

Read-out in test [6]: Paternally Expressed 10 (PEG10), PEG10 (gene 23089)
Kind of test: LTEA_HepaRG_PEG10: Life Technologies and Expression Analysis (LTEA) Assay for Paternally Expressed 10 (PEG10) using HepaRG (AID 2283520). In outline: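 PEG10 transcript measured by Fluidigm qRT-PCR, normalized to three housekeeping genes, in HepaRG cells treated 48 h (highest 100 uM, half-log steps, 0.5% DMSO vehicle). Cells plated 48 h before switching to serum-free induction medium.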

Read-out in test [7]: Nuclear factor NF-kappa-B p105 subunit (Homo sapiens) (UniProt P19838)
Kind of test: LTEA_HepaRG_NFKB1: Life Technologies and Expression Analysis (LTEA) Assay for Nuclear Factor Kappa B Subunit 1 (NFKB1) using HepaRG (AID 2283521).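 On outcome: differentiated human HepaRG liver cells in serum-free induction medium.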 Put shortly: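 NFKB1 transcript was measured by TaqMan qRT-PCR on Fluidigm arrays, normalised to three housekeeping genes and fitted in both directions against 0.5% DMSO. HepaRG cells were dosed in duplicate for 48 h in serum-free induction medium, eight half-log steps from 100 uM.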

Read-out in test [8]: Protein phosphatase 2A (PPP2R4), PTPA (gene 5524)
Kind of test: LTEA_HepaRG_PPP2R4: Life Technologies and Expression Analysis (LTEA) Assay for Protein phosphatase 2A (PPP2R4) using HepaRG (AID 2283522). In outline: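 Expression was quantified by Fluidigm qRT-PCR normalised to three housekeeping genes after 48 h treatment. Human HepaRG cells received an 8-point series from 100 µM downward by half-logs, in duplicate with 0.5% DMSO vehicle and 1 mM phenobarbital as induction control.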

Read-out in test [9]: Phosphatase and tensin (PTEN), PTEN (gene 5728)
Kind of test: LTEA_HepaRG_PTEN: Life Technologies and Expression Analysis (LTEA) Assay for Phosphatase and tensin (PTEN) using HepaRG (AID 2283523). In outline:
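Expression of PTEN is quantified in the human liver line HepaRG following two days of dosing (top concentration 100 uM, half-log dilutions, 0.5% DMSO). Values derive from bidirectional curve fitting relative to DMSO controls.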

Read-out in test [10]: solute carrier (SLC22A1), SLC22A1 (gene 6580)
Kind of test: LTEA_HepaRG_SLC22A1: Life Technologies and Expression Analysis (LTEA) Assay for solute carrier (SLC22A1) using HepaRG (AID 2283524).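 On AC50: differentiated human HepaRG liver cells in serum-free induction medium.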 Put shortly:
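Transcript induction or suppression of SLC22A1 in human HepaRG cultures is scored after 48 h chemical treatment, with DMSO (0.5%) as baseline for bidirectional fitting. Concentrations span eight half-log points topping at 100 uM.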

Read-out in test [11]: Pyruvate Dehydrogenase Kinase 4 (PDK4), PDK4 (gene 5166)
Nature of the test: LTEA_HepaRG_PDK4: Life Technologies and Expression Analysis (LTEA) Assay for Pyruvate Dehydrogenase Kinase 4 (PDK4) using HepaRG (AID 2283525). Put shortly:
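Eight-point, half-log concentration series (max 100 uM, 0.5% DMSO) applied to differentiated HepaRG cells for 48 h in duplicate. Endpoint: PDK4 mRNA induction or repression by qRT-PCR against DMSO baseline.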

Read-out in test [12]: NAD(P)H dehydrogenase [quinone] 1 (NQO1), NQO1 (gene 1728)
Nature of the test: LTEA_HepaRG_NQO1: Life Technologies and Expression Analysis (LTEA) Assay for NAD(P)H dehydrogenase [quinone] 1 (NQO1) using HepaRG (AID 2283526). In outline:
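NQO1 transcript induction or loss measured by TaqMan qRT-PCR, referenced to three housekeeping genes and fitted bidirectionally against 0.5% DMSO. HepaRG cultures exposed 48 h, duplicate, eight-point half-log series, top 100 uM.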

Read-out in test [13]: Nuclear factor erythroid 2-related factor 2 (Homo sapiens) (UniProt Q16236)
Nature of the test: LTEA_HepaRG_NFE2L2: Life Technologies and Expression Analysis (LTEA) Assay for Nuclear factor erythroid 2-related factor 2 (NFE2L2) Transcription Factor using HepaRG (AID 2283527). In outline:
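Human liver HepaRG line treated in duplicate for 48 h with an eight-point series topping at 100 uM. Gene expression of NFE2L2 by qRT-PCR, bidirectionally fitted against the vehicle control.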

Read-out in test [14]: succinate dehydrogenase complex iron sulfur subunit B (SDHB), SDHB (gene 6390)
Nature of the test: LTEA_HepaRG_SDHB: Life Technologies and Expression Analysis (LTEA) Assay for succinate dehydrogenase complex iron sulfur subunit B (SDHB) using HepaRG (AID 2283528). In outline:
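SDHB transcript level read by TaqMan qRT-PCR, housekeeping-normalised (ACTB, GAPDH, POLR2A), after 48 h chemical treatment of plated HepaRG cells; eight concentrations top 100 uM, half-log steps, 0.5% DMSO, duplicates; fitted both directions against DMSO.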

Read-out in test [15]: Signal transducer and activator of transcription 3 (Homo sapiens) (UniProt P40763)
Nature of the test: LTEA_HepaRG_STAT3: Life Technologies and Expression Analysis (LTEA) Assay for Signal transducer and activator of transcription (STAT3) using HepaRG (AID 2283529). In outline: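 In this transcriptional endpoint, HepaRG cultures receive test chemicals at up to 100 uM for 48 h, tested in duplicate. STAT3 mRNA is normalized to ACTB, GAPDH and POLR2A.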

Read-out in test [16]: sulfotransferase 2A1 (SULT2A1), SULT2A1 (gene 6822)
Nature of the test: LTEA_HepaRG_SULT2A1: Life Technologies and Expression Analysis (LTEA) Assay for sulfotransferase 2A1 (SULT2A1) using HepaRG (AID 2283531). Put shortly:
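Cells were plated and cultured 48 h, switched to serum-free induction medium, then dosed in duplicate for 48 h (8 concentrations, max 100 uM). RNA was isolated and SULT2A1 expression measured by qRT-PCR; gain or loss of signal fitted relative to DMSO.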

Read-out in test [17]: Transforming Growth Factor (TGFA), TGFA (gene 7039)
Kind of test: LTEA_HepaRG_TGFA: Life Technologies and Expression Analysis (LTEA) Assay for Transforming Growth Factor (TGFA) using HepaRG (AID 2283532). Put shortly: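 Gene expression of TGFA was quantified by qRT-PCR after human HepaRG cells were treated for 48 h with test chemicals (eight concentrations, highest 100 uM, 0.5% DMSO). Activity in either direction was fitted relative to DMSO.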

Read-out in test [18]: matrix metalloproteinase-10 (MMP10), MMP10 (gene 4319)
Kind of test: LTEA_HepaRG_MMP10: Life Technologies and Expression Analysis (LTEA) Assay for matrix metalloproteinase-10 (MMP10) using HepaRG (AID 2283517). Put shortly: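 In differentiated HepaRG cultures kept in 0.5% DMSO, test chemicals act for 48 h over an eight-point range with a top dose of 100 uM. Expression is then quantified by TaqMan RT-PCR against ACTB, GAPDH and POLR2A.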

Read-out in test [19]: solute carrier (SLCO1B1), SLCO1B1 (gene 10599)
Nature of the test: LTEA_HepaRG_SLCO1B1: Life Technologies and Expression Analysis (LTEA) Assay for solute carrier (SLCO1B1) using HepaRG (AID 2283530). In outline:
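Gain or loss of SLCO1B1 mRNA is fitted against the 0.5% DMSO vehicle in human HepaRG liver cells treated 48 h at up to 100 uM in half-log steps. Expression comes from qRT-PCR normalized to endogenous controls.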

Sequence of Nuclear factor NF-kappa-B p105 subunit (Homo sapiens) (P19838 whole entry, looked up): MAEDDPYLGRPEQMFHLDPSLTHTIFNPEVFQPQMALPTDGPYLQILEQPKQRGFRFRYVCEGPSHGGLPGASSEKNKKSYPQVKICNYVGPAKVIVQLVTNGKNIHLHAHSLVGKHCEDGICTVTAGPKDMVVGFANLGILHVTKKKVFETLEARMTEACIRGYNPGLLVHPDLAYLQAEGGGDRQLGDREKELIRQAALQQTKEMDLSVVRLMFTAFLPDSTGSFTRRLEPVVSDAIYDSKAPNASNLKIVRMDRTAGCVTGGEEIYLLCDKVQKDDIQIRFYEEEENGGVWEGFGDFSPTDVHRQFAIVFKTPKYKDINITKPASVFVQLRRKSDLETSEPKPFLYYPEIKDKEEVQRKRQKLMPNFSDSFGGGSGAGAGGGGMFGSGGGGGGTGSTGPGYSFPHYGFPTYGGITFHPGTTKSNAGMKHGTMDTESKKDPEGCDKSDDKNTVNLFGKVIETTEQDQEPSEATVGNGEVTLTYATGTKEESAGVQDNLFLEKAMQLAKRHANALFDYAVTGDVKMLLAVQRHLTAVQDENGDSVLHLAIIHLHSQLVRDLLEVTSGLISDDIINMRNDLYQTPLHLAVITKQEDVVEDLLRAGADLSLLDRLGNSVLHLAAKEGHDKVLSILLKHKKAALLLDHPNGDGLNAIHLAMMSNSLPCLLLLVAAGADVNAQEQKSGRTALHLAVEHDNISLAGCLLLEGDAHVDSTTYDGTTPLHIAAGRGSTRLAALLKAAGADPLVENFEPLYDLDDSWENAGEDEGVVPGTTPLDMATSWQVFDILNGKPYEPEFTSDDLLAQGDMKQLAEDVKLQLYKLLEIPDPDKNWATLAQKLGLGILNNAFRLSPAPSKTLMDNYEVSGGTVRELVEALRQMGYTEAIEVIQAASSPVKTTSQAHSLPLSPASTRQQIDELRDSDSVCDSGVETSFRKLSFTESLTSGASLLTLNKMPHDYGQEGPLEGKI
Sequence of Nuclear factor erythroid 2-related factor 2 (Homo sapiens) (Q16236 whole entry, looked up): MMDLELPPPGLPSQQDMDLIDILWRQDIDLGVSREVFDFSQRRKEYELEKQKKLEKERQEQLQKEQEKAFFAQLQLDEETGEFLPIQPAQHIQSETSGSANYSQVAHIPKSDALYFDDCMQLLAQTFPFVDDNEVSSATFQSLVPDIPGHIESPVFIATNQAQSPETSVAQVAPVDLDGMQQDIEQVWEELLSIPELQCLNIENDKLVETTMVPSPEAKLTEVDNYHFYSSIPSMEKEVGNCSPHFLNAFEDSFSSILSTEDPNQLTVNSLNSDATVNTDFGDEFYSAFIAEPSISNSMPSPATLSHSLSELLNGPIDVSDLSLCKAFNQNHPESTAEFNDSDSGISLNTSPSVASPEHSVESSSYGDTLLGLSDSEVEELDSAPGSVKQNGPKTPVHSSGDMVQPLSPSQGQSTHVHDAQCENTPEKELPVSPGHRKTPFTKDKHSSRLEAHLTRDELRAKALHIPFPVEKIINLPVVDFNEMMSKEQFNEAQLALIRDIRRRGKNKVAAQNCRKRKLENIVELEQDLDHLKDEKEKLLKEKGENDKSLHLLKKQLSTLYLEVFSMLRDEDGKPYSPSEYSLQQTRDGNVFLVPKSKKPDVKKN
Sequence of Signal transducer and activator of transcription 3 (Homo sapiens) (P40763 whole entry, looked up): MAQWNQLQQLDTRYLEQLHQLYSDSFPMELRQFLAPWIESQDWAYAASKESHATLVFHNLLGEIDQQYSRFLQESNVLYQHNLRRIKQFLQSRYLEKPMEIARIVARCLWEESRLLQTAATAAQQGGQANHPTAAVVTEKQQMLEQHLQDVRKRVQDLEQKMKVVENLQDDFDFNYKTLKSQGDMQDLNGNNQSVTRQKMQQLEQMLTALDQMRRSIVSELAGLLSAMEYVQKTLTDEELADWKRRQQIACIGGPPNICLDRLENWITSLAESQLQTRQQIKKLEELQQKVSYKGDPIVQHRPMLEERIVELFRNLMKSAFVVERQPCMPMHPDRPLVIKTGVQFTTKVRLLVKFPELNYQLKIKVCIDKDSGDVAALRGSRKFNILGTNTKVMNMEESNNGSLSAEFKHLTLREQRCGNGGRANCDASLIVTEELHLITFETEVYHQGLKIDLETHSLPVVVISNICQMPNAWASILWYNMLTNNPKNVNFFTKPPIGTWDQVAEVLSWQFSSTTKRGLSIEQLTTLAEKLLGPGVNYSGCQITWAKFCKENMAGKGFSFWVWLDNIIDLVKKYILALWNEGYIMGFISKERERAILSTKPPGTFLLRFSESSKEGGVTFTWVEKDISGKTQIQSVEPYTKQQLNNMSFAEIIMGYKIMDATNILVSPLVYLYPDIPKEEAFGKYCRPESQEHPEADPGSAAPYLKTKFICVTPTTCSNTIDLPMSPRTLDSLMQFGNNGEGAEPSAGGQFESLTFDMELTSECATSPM

For `Cc1ccc(N)cc1`, the result in [1], in test [2], in [3], in [4], in test [5] and in test [6] was inactive. In addition, the molecule was called inactive in test [7], in [8], in test [9], in test [10], in [11] and in [12]. Besides, the molecule was classed as inactive in [13], in test [14], in test [15], in test [16] and in [17].
As to `CCC[CH2][Sn]([Cl])([CH2]CCC)[CH2]CCC`, the AC50 was 3.32 µM (active) in test [1]; 1.46 µM (active) in test [2]; 12.8 µM (active) in test [3]; 1.87 µM (active) in test [5]; 9.07 µM (active) in [7]; 1.49 µM (active) in test [10]. Moreover, the concentration at half-maximal activity (AC50) was 15.8 µM (active) in [12]; 50 µM (active) in test [14]; 15.3 µM (active) in test [15]; 1.63 µM (active) in test [16]; 50 µM (active) in [17]. For the same molecule, the molecule was called inactive in [4], in test [6], in test [8], in test [9], in [11] and in test [13].
On to `O=C(Oc1ccc(Br)cc1)N1CCN2CCC1CC2`, for which the molecule was called inactive in test [1], in test [2], in test [3], in [4], in test [5] and in test [6]. The call in test [7], in test [8], in test [9], in test [11], in test [12] and in test [13] was inactive. In addition, the molecule was classed as inactive in test [14], in test [15], in [16] and in test [17].
With `COC(=O)Nc1nc2ccccc2[nH]1`, the outcome in test [1], in test [2], in [3], in [18], in test [4] and in test [5] was inactive. Also, the result in [6], in test [8], in test [9], in test [10], in test [11] and in test [12] was inactive. Moreover, the molecule was called inactive in [13], in [14], in [15], in [16] and in test [17].
With `ClC1=C(Cl)C2(Cl)C3C(Cl)C=CC3C1(Cl)C2(Cl)Cl` (stereo not drawn), the result in [1], in test [2], in test [3], in [5], in test [6] and in test [7] was inactive. In addition, the molecule was called inactive in [8], in [12], in [14], in [15], in test [19] and in [16]. In addition, the outcome in test [17] was inactive. Also, the values for the AC50 in test [4], in test [11] and in test [13] were 37.1 µM (active), 50 µM (active) and 8.87 µM (active), respectively.

By AC50 is commonly meant the concentration at which the activity in the assay is half-maximal.
